# Measured values reported in the supplement of paper PMC12632987.
# T1: USP38, Q8NB14
# T1 chain: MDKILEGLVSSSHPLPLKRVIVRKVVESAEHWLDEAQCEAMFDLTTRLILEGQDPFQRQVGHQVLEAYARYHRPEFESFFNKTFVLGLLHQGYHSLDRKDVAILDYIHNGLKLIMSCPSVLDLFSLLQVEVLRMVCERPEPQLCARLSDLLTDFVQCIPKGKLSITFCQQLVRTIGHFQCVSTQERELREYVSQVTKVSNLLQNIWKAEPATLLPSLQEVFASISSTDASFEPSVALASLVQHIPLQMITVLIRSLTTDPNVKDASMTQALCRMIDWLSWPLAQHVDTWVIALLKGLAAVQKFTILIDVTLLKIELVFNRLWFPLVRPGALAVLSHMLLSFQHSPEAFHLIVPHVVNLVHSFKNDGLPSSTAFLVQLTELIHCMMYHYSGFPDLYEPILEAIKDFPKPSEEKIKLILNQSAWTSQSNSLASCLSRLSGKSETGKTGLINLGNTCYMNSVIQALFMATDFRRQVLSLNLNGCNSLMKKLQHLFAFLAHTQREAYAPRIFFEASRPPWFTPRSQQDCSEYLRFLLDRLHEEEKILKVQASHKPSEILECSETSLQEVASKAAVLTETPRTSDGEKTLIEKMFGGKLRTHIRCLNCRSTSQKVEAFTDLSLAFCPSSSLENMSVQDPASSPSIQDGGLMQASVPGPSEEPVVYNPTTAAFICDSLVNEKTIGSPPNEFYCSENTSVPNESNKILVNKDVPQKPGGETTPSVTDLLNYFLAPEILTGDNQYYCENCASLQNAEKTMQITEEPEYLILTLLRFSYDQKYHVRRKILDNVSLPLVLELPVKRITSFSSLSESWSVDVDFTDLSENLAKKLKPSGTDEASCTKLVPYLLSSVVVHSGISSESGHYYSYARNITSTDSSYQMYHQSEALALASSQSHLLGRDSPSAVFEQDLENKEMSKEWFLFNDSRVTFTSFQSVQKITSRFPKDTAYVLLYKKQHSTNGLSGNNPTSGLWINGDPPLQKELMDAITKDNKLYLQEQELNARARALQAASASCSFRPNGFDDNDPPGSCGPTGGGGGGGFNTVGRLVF
# Target: T1, USP38, Q8NB14
# Test: median log2 fold change of GCK-ALFA target abundance (FLAG IP / Myc IP barcode read proportion) (log2 ratio); each designed protein is fused to an ALFA-tag nanobody in HEK293 cells to bring the named protein to FLAG-tagged glucokinase (GCK); Myc marks an untargeted standard; higher = target protein stabilised (more abundant)
# Conditions: target protein: 3xFLAG-MCP-GCK-ALFA reporter; HEK293 landing pad (RPLP)
# How it was run: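 The readout is target abundance, the per-binder median log2 ratio of FLAG to Myc barcode read proportions. It came from HEK293 landing-pad cells carrying a recombined ALFA-nanobody-fused binder library, induced with 2 μg mL^−1 doxycycline and transfected with a plasmid for a FLAG-tagged target and a Myc-tagged standard. After 48 h, lysates were immunoprecipitated with anti-FLAG and anti-Myc, and circular RNA barcodes were reverse transcribed, amplified and sequenced. Each barcode needed a proportion of at least 10^−7 in both replicates and each binder at least 3 barcodes per replicate, a pseudocount of 10^−6 was added, and the replicates were pooled.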
row,Binder,median log2 fold change
1,usp_38_diff_out_3_136_526 (protein) SVAAVKAQIKALEATARALKEDMLKLVEELLKDPNVTPEDLESLKKIVLDSFDDIIKEVEELAKKYPEVKEEAEKAIKKIEEYRDEVKKAFDEAIKEKKA,0.0442
2,usp_38_diff_out_2_35_494 (protein) SSAERAAREALLAEIDAKIDEAVALTREALELLAEINAPEEEFDELFKTYDAAMTALTTAARLVREGAPQEEIEKAKAKAEAALAKLKALLEEAKKRAKE,-0.0997
3,usp_38_diff_out_3_124_518 (protein) SEAEELVAKAKELLEKLTKVLEEAEKALDKDLEKAEKLLKEADELLTELSAALLRLRDLAMADPSWRPALKEIEAKANEVIDKYTEVATKFFEKKAEAQE,-0.761
4,usp_38_diff_out_3_124_517 (protein) SRADELAAEARATLAELNATLAELEAALDTDLERARELAARADELLARLSGLLLELRDLAREDPRYRPTLKELEAEANAAIDRYTELMTRLFEKEAEAAA,-0.553
5,usp_38_diff_out_2_61_509 (protein) SEELKKKAEEIEKLLREARELIAEARAGLDTRDPAELRALLREAERVLDEAIDLLVEFYEEAVEAGDEEALKKADELWDELGRAAKELRELRERLTERVR,0.28
6,usp_38_diff_out_2_113_474 (protein) DPEERRKEAELYRDIILEGAEQLLRLAKAGRLTPDRTKVMLGGIVHAAEEAYELDPSVKPTIEEVIKKLEEVYELVKDKNPEVAAEIKEAIEKLKEILKK,-0.0131
7,usp_38_diff_out_2_35_491 (protein) AAAEAARREEIRRRIDEMVDEANELTAETLEKLAEADAPDEKFEELFEAYDELMRLLARTYRLIREGAPLEEIERALEEAERKLEEFKKLAEELKKEAEE,0.305
8,usp_38_diff_out_3_124_516 (protein) MKAEKLYEELKKLLKEIEKLIKEAKKELNKDLEELKKLLKELDKKLDELSKVFMELHELAAEDPRYRPLLKEARKESNKVITEATKVKLEALERLAEEEE,0.0275
9,usp_38_diff_out_2_61_510 (protein) NKELEKMIKEIEAKIKEAKALVDELEAGLDTLDEETLEALLAEARAVLDEAIDLLVKAYELAHELDDKEALERLDKLWDELGEVAARLREARERFTRRRR,0.4
10,usp_38_diff_out_3_124_513 (protein) AEAEKLAKELDKALKELEKLIKEAEKELDKDPEKLKKLLEEADETLDRAAGLYMQLHELAAEDPSTRPLLKKAREKANKVIDRYTEVRTKALERLAELEE,-0.564
11,usp_38_diff_out_3_136_523 (protein) MLEEVRERVRRLEETAVSLKESMLKLIEELKKDPNVTPEDVEELRKVVLDAFDSLKAEVKEIQERYPEVKEEAEKALETIEKKKKEVDKAFEELIKEKKA,-0.217
12,usp_38_diff_out_2_61_511 (protein) NKELEEQIKEIKKLIEEAKKLVEELEALLDTADEATLEKLLEEAEKVLNKAIDLLVQAFEQAHEAGDEEALKQLDELWDELGKVAARLREARERLTRRRR,0.412
13,usp_38_diff_out_3_136_519 (protein) STEEVKEEIKRLEATAESMKESTLKLIEELSKDPNVTPEDVEELKKVVLSAFQDLKDDVKALKEAHPEVKEEADKAEAKIEAYKAEVEAAFDALIAEKKA,0.188
14,usp_38_diff_out_2_61_507 (protein) SAELQAQAERIEALLAQAEALIAELEAQLDTADEATLRALLAEAQAVLDEAIDLLVELYLRAHEAGDEEALAQADALWDRLGAVAARLRRAREALTDRLS,-0.299
15,usp_38_diff_out_2_35_493 (protein) SMEERREREERLKEIGARIDEAHELTREALELLAEIDAPQERFDRLFATYDAAMRALTAEARAVREGAPQEEIDRLRAEAEAALAELKALLAEARKLAAE,-0.077
16,usp_38_diff_out_2_35_489 (protein) SEEEEEFRREARERLDKLADEVNDTTRETLEALAEADAPLEEIERVLEESDKAFKAIAEAYRLIREGASREEIEEALKKAEEKVKEFKKYAEEVLKRLKE,0.192

row,Binder,median log2 fold change
1,usp_38_diff_out_3_136_525 (protein) SVAEAREQIKALEATAKALKESMLKLVEELLKDPNVTPEDLRELKEIVLDSFEDIKAEVEKIKKAHPEVKAEADAAIKKIEAYKKEVEAAFDAAIAAKEA,-0.268
2,usp_38_diff_out_3_136_527 (protein) ATAAVRARIRALEETARELKRSSLRLVEELLKDPNVTPEDLEELRKIVLDSFRDLEEEVRRLAAAEPAVAEEARRAEEEIRRYREEVERAFEEAIAAKKA,-0.205
3,usp_38_diff_out_2_113_475 (protein) DPEVREEIREAALSNLLSSLEELLKIAKENRRSEETMRMMVRGVIEAALELIRELNLPEEDVKKILELLEEVRKALAEKNPELAKLAQEGIEELRKAAEE,0.205
4,usp_38_diff_out_2_61_508 (protein) SEELEEKLEEVRRLLEEARRLIEELRRRLDTADEATLRALLREAESVLNEAIDLLIEVYNEAHELGDEETLEKADELWDELGRVAAELRRAREEFTDRVR,-0.394
5,usp_38_diff_out_3_65_530 (protein) KVEEKLKEAEEHLEKAEELVEELRRLTEEDPTLTADEVVEMLDKIDDELVAAGKAIEEAKKLNPTPEQKKKIEELEKRLDELIDRRIEAAEEAFLRVGEA,0.137
6,usp_38_diff_out_2_61_512 (protein) SEELEEKAKKIKELIEEAKKLVEEIEKELDTADLAELEKKLKEAEEVINKAIDELEELYKKAVLLGDEEAIKKANELWDELGEVAARYNEVRRRLTERKL,0.151
7,usp_38_diff_out_2_35_490 (protein) MEEEEAFRKKVKEELDKMQDEAHEATTETLELLAEADAPLERFDELMRKYDEFMEAAAKTYKLIEEGASKEEIEKALKEAREKYKEFMEFAEKLKKEVAA,0.00989
8,usp_38_diff_out_2_113_472 (protein) DPEEKKKEAELYKDIITEGADQLLELAKKGKLTPDRTAVMTAGIVHAAEVAYELDPSVKPTIEEVIKKLEEVYELVKDKNPEVAKIIEEAIKKLKEILKK,0.269
9,usp_38_diff_out_2_141_476 (protein) SEADELFREAFEREARAVAEEARKLIPKRLAIAERLAARGDLASLEERRTRVRAQAGAFRAMAEELEEMGGRPEVIELLRATAAELEEAAARIEELIAKL,-0.698
10,usp_38_diff_out_3_65_529 (protein) KVEEEIKKAKKYLEEARKIIEELKEKVKTDPTITEEEVNEMLDEAADLIVKAGEALRKARKLNPDEEQKKEIEKLEKELDELIDEYTEAGREAFLAVGER,0.0941
11,usp_38_diff_out_3_124_515 (protein) AEAEALLAELEELLERAEELIERAEEELDGDLERLRELLEELDEVLDELSAVFMRLHELAAEDPSHRPLLKEARKRSNEVITRATEVRLRALERLAEAAE,0.0853
12,usp_38_diff_out_3_136_524 (protein) ATAAAKAQIKALEATAKALKEDSLKLVKELLEDPNVTPEDLESLKKIVLSSFDDLIAEVKAIKAAHPEVAAEADKAIKAIEEYKKEVEKAFNEAIAKKKA,-0.221
13,usp_38_diff_out_3_136_522 (protein) SVAAVKAEIERLKATADEMKKSTLRLIAELSKDPNVTPEDVESLKKVVLDSYQDLKDDVKALKAANPEVAAQADAALAAIDANAAEVKAAFDALLKEKKA,-0.0509
14,usp_38_diff_out_3_124_514 (protein) SRAEALFAKLKELLAKAEELIKKAEEELDKNLEELKKLLEELDKVMDEASRVFMELHELAAEDPAHRPLLKEARAASNKVVTRYTEVVLKALERLAEAEE,-0.179
15,usp_38_diff_out_2_35_492 (protein) SEEEEKAREEARKEIDELTDELNKTTSETLEALAEADAPLEKFDELMAKYSEAARALAATYKLIQEGAPLEEIEKALKEAKEAVEAFKKFAEELLKEAKA,0.112
16,usp_38_diff_out_3_65_528 (protein) GVEELLARAEEALRRLEEVIREAEEALKRAEELSAEELDELIRRATRVALEAERIRRELRRAGDSPEIRAAIARLEEAIERLNEVIERLTEALTAKLIAE,0.193
